± gives the standard deviation of the averaged measurements. In all, about 25,000 sequences were measured (“ln(normalized median fluorescence intensity)”: median about 7.9, highest 2% from about 11 on). The entries come from a sample that favours the highest values as a whole.

In this test the test system is PfAP2-I AP2 domain 3 (GST-tagged). The test can be described thus: gcPBM binding intensity (ln(normalized median fluorescence intensity)); higher = stronger DNA binding. In short, it runs like this:
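Binding intensity values are the highest Masliner-normalised natural-log median intensity among replicate spots of either probe orientation. The binding step lasted 1 h in 1× PBS with 1% milk, 0.2 mg/ml BSA, 0.5% salmon testes DNA and 0.03% Triton X-100, using GST-tagged P. falciparum DNA-binding domains expressed in E. coli on an Agilent 4 × 180k array of primer-extended double-stranded 36-bp intergenic genomic probes plus negative controls. Alexa488 anti-GST antibody and a 488 nm scan detected bound protein.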
For “TTTAATTTTCGGTGTGCACACAACTATGAGTTTTTA [CACACA_site3034]”, the “gcPBM binding intensity (ln)” value was found to be 9.565 ± 0.035.

In the case of “TTTTTTATTCATGTAACACACATTTAATTATGAATT [CACACA_site2706]”, the “gcPBM binding intensity (ln)” value was 7.98 ± 0.58.

For “ATTACCAACAGATCTTGTACATATTAAAGCATCTTA [XGTACX_site2361]”, the “gcPBM binding intensity (ln)” value was determined as 7.84 ± 0.57.

As for TATATAAATTAACCAGTGCATTATTTGGAAATTATT, the “gcPBM binding intensity (ln)” value was 11.1 ± 0.59.

With “TATATAATAATTTAGAGTACTGATAAAATATTCCAT [XGTACX_site6200]”, the “gcPBM binding intensity (ln)” value came to 7.55 ± 0.47.

Turning to TAATATTTTAATTGTGTGCACATTAATATTATAAAA, the “gcPBM binding intensity (ln)” value was found to be 10.1 ± 0.16.

“TTATATTATATATATAGTACACATGTAATATTTCAA [XGTACX_site1791]”: the “gcPBM binding intensity (ln)” value is 7.76 ± 0.35.

For “GTAATATTAATATAATGTACAAAATGAAACATATAT [XGTACX_site6219]”, the “gcPBM binding intensity (ln)” value amounted to 7.71 ± 0.57.

In the case of “ACAAAAATAAGCAAATGTACATATGTATAATATATT [XGTACX_site2492]”, the “gcPBM binding intensity (ln)” value turned out to be 7.77 ± 0.58.

With “GAACTTTACAACCCAACACACAAAAAAGAAAAGAAA [CACACA_site1717]”, the “gcPBM binding intensity (ln)” value worked out at 7.87 ± 0.46.

Consider “TATAATTTAAAATACACACACATATATATAATATAT [CACACA_site2000]”, for which the “gcPBM binding intensity (ln)” value was 7.71 ± 0.47.

As for “ACCCATTGCTCACGTGCACACATAGAAAAATAATTC [CACACA_site4389]”, the “gcPBM binding intensity (ln)” value is 10.7 ± 0.16.

As to “ACAAGTTTTTTTTTATCACACACAAAAAAAAAAATA [CACACA_site8377]”, the “gcPBM binding intensity (ln)” value came to 7.9 ± 0.44.

Turning to AACATATTGGATTTAGTGCACATATATATCATAATA, the “gcPBM binding intensity (ln)” value amounted to 11.5 ± 0.29.

Regarding “ATATATTTTTTAAACACACACATAAATATTTGTGTA [CACACA_site2879]”, the “gcPBM binding intensity (ln)” value was found to be 7.84 ± 0.49.

For “CGAATAAATATATGTAGTACATGTTGTAGATAATTT [XGTACX_site1218]”, the “gcPBM binding intensity (ln)” value amounted to 8.01 ± 0.48.

Consider “TAATTTCTTAGGTATTGTACAAATATTATATGATAT [XGTACX_site256]”, for which the “gcPBM binding intensity (ln)” value was 7.55 ± 0.59.

For the sequence “TCTTATATTATATTGTGTATTAAAATTTAACTTCAA [TGCATGCA_negctrl_site565]”, the “gcPBM binding intensity (ln)” value came to 7.83 ± 0.58.

With “AAAATTTAATATAATGCACACATAAAAAAAAAATCA [CACACA_site7882]”, the “gcPBM binding intensity (ln)” value was 11.2 ± 0.76.

Take “TACTTATTTGATTGGGTGCATATATATAGTATGTAT [GTGCAC_site9845]”: the “gcPBM binding intensity (ln)” value stood at 11 ± 0.73.

On to “ATTTTTTAAAATATTTGTACATATATAATGCATATA [XGTACX_site7026]”, for which the “gcPBM binding intensity (ln)” value amounted to 8.17 ± 0.17.

As for “TGTTTTATTTTTTTTGTGCACATACCTTTAGCATCA [GTGCAC_site9812]”, the “gcPBM binding intensity (ln)” value was found to be 10.64 ± 0.064.

With “ACCTTATTTAGTTATAGTACACAAAGTATTAAACAT [XGTACX_site8418]”, the “gcPBM binding intensity (ln)” value is 8.46 ± 0.46.

As for “ATATATTACAAATGGAGTACTAAAAATATTCTATAT [XGTACX_site6669]”, the “gcPBM binding intensity (ln)” value turned out to be 8.02 ± 0.38.

As for “TATAAAATAAATTGTGCACACATATTTATAAATATG [CACACA_site2330]”, the “gcPBM binding intensity (ln)” value is 10.71 ± 0.078.

“TTTATCAAAATAAATGCACACAAATTGCACATATCT [CACACA_site8281]”: the “gcPBM binding intensity (ln)” value came to 10.31 ± 0.035.

Regarding “TATATATGTATAAGAGTGCATATGCATATATGTATA [GTGCAC_site9692]”, the “gcPBM binding intensity (ln)” value came to 9.85 ± 0.014.

For the sequence “TCTATGAATTAATATGCATGTAACGTATTTATACTT [TGCATGCA_site669]”, the “gcPBM binding intensity (ln)” value was found to be 7.67 ± 0.83.

“AATTTAATATAATGCACACATAAAAAAAAAAAATTC [CACACA_site1504]”: the “gcPBM binding intensity (ln)” value is 11 ± 0.61.

As to GGTATTTATGGACGCGTGCACACACATATGAACAAA, the “gcPBM binding intensity (ln)” value came out at 9.9 ± 0.14.

“CCTTTTGGATGAAAGTGTACAGGTGAGAAAAATTCC [XGTACX_site3358]”: the “gcPBM binding intensity (ln)” value was determined as 8.07 ± 0.54.

Consider “AAAAAAAATAAAATGAATAAATAAGAATTACATATT [CACACA_negctrl_site863]”, for which the “gcPBM binding intensity (ln)” value turned out to be 7.39 ± 0.65.

“TAAAATAATTTATGCATACACACATATATATATATA [CACACA_site4021]”: the “gcPBM binding intensity (ln)” value came out at 9.49 ± 0.26.

As for “AAAATCAAGTAGTATAAAGTAAGTATCATAAAAATA [CACACA_negctrl_site1554]”, the “gcPBM binding intensity (ln)” value was 7.63 ± 0.59.

For the sequence “TTTTTTAAAATATAAAATATGTACAAATATGTTGAA [GTGCAC_negctrl_site379]”, the “gcPBM binding intensity (ln)” value was 7.97 ± 0.3.

Turning to “AAATAAAATTATAATACATGCATACATACATATATA [TGCATGCA_site69]”, the “gcPBM binding intensity (ln)” value was 7.9 ± 0.54.

In the case of TGATTCTAACTTATGGTGCAACATTATGGACACCGT, the “gcPBM binding intensity (ln)” value came to 10.3 ± 0.35.

For “AGGATATAAAGTTGTGCATGTCAAGTGCACCGTATT [TGCATGCA_site451]”, the “gcPBM binding intensity (ln)” value is 11 ± 0.35.

As for “ATTAAAAAAAAAAGTATACACACTTCTTAATGTCAA [CACACA_site1244]”, the “gcPBM binding intensity (ln)” value was 7.39 ± 0.47.

For the sequence “ATTTATGGAAAAAGAACACACAATCAAACAAAAATA [CACACA_site3707]”, the “gcPBM binding intensity (ln)” value came to 8.01 ± 0.57.

Consider “TATTCGTGCAATAATAGTACACTTATAAATTATTCA [XGTACX_site8993]”, for which the “gcPBM binding intensity (ln)” value is 11.2 ± 0.66.

Turning to “ACACATACATACATATGTACATATATACATATATAC [XGTACX_site5559]”, the “gcPBM binding intensity (ln)” value amounted to 8.45 ± 0.83.

Regarding “AAAATAATATAAATAATATAAGTGAGCATATATATA [TGCATGCA_negctrl_site527]”, the “gcPBM binding intensity (ln)” value was found to be 7.92 ± 0.72.

As for “TTTTTTATTTAAAGTAGTACTTTTTAGAAAACAAAA [XGTACX_site6759]”, the “gcPBM binding intensity (ln)” value worked out at 7.68 ± 0.29.

Regarding “TATAAATATACAAAGGTGCATAAAAAGTTATGTTTT [GTGCAC_site9832]”, the “gcPBM binding intensity (ln)” value turned out to be 11.2 ± 0.26.

In the case of “TGAAAAATATAAGGTTGTACTTACATCGGGAATAAT [XGTACX_site4701]”, the “gcPBM binding intensity (ln)” value amounted to 8.05 ± 0.55.

Consider “TATTATATTGTTCATTTACACTTTCATTTTAAAAAA [CACACA_negctrl_site260]”, for which the “gcPBM binding intensity (ln)” value was 8.05 ± 0.54.

In the case of “TGTAAATTATAACGTGCACACATATTTAAAATGAAA [CACACA_site8915]”, the “gcPBM binding intensity (ln)” value worked out at 11.2 ± 0.15.

These data come from the supplement of paper PMC11417369.
